Only some compounds are listed: those with a hit (about 1.2% of all), similar ones and a draw of the others.
LAP4 TOR yeast: yeast TOR pathway LAP4-GFP modulation; actives 0.34% (n = 320,000); GFP response vs DMSO, % at 10 µM; S. cerevisiae LAP4-GFP multiplex, flow cytometry GFP, 3 h; median GFP as percent of DMSO wells; AID 2023;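 active = GFP response vs DMSO above a set limit, about the screen mean plus 3 SD, cut at about 150% in these data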
RPL19A-GFP yeast: modulators of TOR pathway RPL19A-GFP in S. cerevisiae; S. cerevisiae RPL19A-GFP strain, flow cytometry, 3 h; active compounds read low; AID 2025; percent response vs DMSO, % at 10 µM; actives 0.3% (n = 330,000);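 active = percent response vs DMSO below 50%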;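 note: median channel GFP fluorescence of the barcoded RPL19A-GFP strain; ratio of sample median GFP to plate DMSO average so 100% = DMSO; lower means less RPL19A-GFP as with rapamycin TOR inhibition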
MEP2 TOR yeast: yeast TOR pathway MEP2-GFP modulation; S. cerevisiae MEP2-GFP strain, flow cytometry GFP, 3 h; 100% = DMSO control level; GFP response vs DMSO, % at 10 µM; actives 0.51% (n = 330,000); AID 2016;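 active = GFP response versus DMSO above a set limit, roughly screen mean plus 3 SD, cut at about 180% in these data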;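 note: median GFP fluorescence of the barcode-gated MEP2-GFP cells per well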
Pemphigus Ab inh: inhibitors of pemphigus antibody binding to human desmoglein-3 | actives 0.48% (n = 310,000) | P32926 | AID 588358 | DSG3-coupled beads, scFv-anti-DSG3-GFP binding, flow cytometry; active compounds read low | binding (percent of control), % at 10 µM;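 active = binding more than 3 SD below its plate's average and above zero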;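 note: hits lower antibody fragment binding to DSG3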
Target sequence (P32926 whole entry, looked up, the tested form may be a part): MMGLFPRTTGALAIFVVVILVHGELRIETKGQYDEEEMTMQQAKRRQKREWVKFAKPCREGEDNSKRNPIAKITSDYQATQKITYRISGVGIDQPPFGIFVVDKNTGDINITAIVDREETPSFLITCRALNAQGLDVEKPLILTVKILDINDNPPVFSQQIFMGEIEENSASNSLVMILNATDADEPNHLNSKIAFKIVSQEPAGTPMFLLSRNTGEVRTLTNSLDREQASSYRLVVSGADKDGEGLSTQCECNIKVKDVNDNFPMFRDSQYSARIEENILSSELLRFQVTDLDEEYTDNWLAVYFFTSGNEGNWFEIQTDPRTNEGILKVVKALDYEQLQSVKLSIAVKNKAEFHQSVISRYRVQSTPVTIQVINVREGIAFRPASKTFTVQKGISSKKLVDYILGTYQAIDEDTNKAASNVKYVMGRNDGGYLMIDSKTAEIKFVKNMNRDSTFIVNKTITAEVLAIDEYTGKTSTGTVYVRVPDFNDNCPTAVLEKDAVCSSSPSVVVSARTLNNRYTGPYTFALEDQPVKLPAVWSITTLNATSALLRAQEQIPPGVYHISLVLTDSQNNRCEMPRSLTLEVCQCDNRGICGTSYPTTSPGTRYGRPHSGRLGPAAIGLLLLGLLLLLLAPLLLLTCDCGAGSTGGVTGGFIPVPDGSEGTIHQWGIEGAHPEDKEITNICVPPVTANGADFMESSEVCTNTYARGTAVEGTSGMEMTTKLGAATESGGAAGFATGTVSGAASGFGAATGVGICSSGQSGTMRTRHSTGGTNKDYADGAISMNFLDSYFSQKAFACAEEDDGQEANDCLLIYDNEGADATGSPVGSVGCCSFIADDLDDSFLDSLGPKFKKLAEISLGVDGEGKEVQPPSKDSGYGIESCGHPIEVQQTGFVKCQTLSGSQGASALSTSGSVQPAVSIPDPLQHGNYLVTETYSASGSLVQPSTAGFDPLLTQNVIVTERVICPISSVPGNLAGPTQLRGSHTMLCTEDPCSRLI
AGP1 TOR yeast: modulators of TOR pathway AGP1-GFP in S. cerevisiae | S. cerevisiae AGP1-GFP multiplex flow cytometry, 3 h; GFP as percent of DMSO wells | GFP response vs DMSO, % at 10 µM | actives 0.02% (n = 320,000) | AID 2066;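 active = GFP response relative to DMSO above a set limit, near screen average plus 3 SD, cut at about 150% in these data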;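 note: median GFP channel fluorescence of the gated AGP1 strain per well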
CIT2-GFP yeast: modulators of TOR pathway CIT2-GFP in S. cerevisiae | S. cerevisiae CIT2-GFP strain, flow cytometry, 3 h; 100 means same as DMSO wells | AID 2029 | GFP response vs DMSO, % at 10 µM | actives 0.065% (n = 320,000);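 active = GFP response relative to DMSO above a set limit, near the screen mean plus 3 SD, cut at about 150% in these data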;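 note: ratio of well median GFP fluorescence to mean of DMSO wells on the plate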
LAP4 cherry2: yeast LAP4-GFP modulation, second cherry pick | shares compounds with LAP4 TOR yeast | S. cerevisiae LAP4-GFP strain, flow cytometry GFP, 3 h | GFP response vs DMSO, % at 10 µM | actives 20% (n = 590) | AID 2621;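 active = GFP signal as percent of the solvent control above about 150%, meaning raised reporter expression, limit read from the data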;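 note: ratio of well median GFP fluorescence to plate DMSO mean so 100% = DMSO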
MEP2-GFP pick2: second confirmation of modulators of TOR reporter MEP2-GFP in yeast; shares compounds with LAP4 TOR yeast; AID 2622; S. cerevisiae MEP2-GFP strain, flow cytometry GFP, 3 h; actives 10% (n = 590); GFP response vs DMSO, % at 10 µM;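 active = GFP signal above 150% of the solvent control wells, that is a rise of more than half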;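 note: median channel GFP fluorescence of all gated yeast cells per well; ratio of median GFP to plate DMSO average so 100% = DMSO level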
RPL19A GFP CP2: reconfirmed modulator of RPL19A-GFP TOR reporter in yeast; AID 2623; actives 3% (n = 590); S. cerevisiae RPL19A-GFP strain, flow cytometry GFP, 3 h; active compounds read low; 100% means same as DMSO wells; shares compounds with LAP4 TOR yeast; GFP response vs DMSO, % at 10 µM;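 active = under 65% GFP response relative to DMSO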;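 note: median GFP channel fluorescence per well over the all cells gate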
CIT2-GFP pick2: yeast CIT2-GFP TOR reporter modulation, second cherry pick. shares compounds with LAP4 TOR yeast. S. cerevisiae CIT2-GFP strain, flow cytometry GFP, 3 h; DMSO control wells read 100%. GFP response vs DMSO, % at 10 µM. actives 8% (n = 590). AID 2624;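 active = GFP response vs DMSO above about 150%, limit read from the data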;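 note: median green fluorescence per well over all gated yeast cells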
AGP1-GFP pick2: reconfirmed modulator of AGP1-GFP TOR reporter in yeast; shares compounds with LAP4 TOR yeast; 590 tested, under 10 active; AID 2643; S. cerevisiae AGP1-GFP strain, flow cytometry GFP, 3 h; percent response vs DMSO, % at 10 µM;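 active = over 150 percent of DMSO response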;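 note: median GFP channel fluorescence over all cells without mother daughter split; sample median GFP divided by mean DMSO control so 100% equals DMSO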
s288c autofluor: counter-screen for compound autofluorescence in yeast s288c cells; shares compounds with LAP4 TOR yeast; S. cerevisiae s288c, 520 nm autofluorescence, flow cytometry, 3 h; active compounds read high; zero means same as solvent-only cells; fluorescence change (kMESF span) at 33 µM; 610 tested, under 10 active; AID 2757;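 active = fluorescence span over the dose series, or activity score, above about 33, limit read from the data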
s288c autofl DR: counter-screen for autofluorescence of TOR hits in yeast s288c. S. cerevisiae s288c parental, compound autofluorescence, flow cytometry, 3 h. fluorescence change (span) at 33 µM. 110 tested, under 10 active. shares compounds with LAP4 TOR yeast;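 active = fluorescence change span, or the activity score built from it, above 25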
TORC1 bypass gr: stops wildtype yeast growth while TORC1 bypass cells still grow | shares compounds with LAP4 TOR yeast | S. cerevisiae BY4741 spot growth rating, 48-72 h; active compounds read low | growth rating (0-3) at 30 µM | 120 tested, under 10 active | AID 504456;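 active = growth rating at most 1 for wild type yeast while the TORC1 bypass strain still grows fully, rated 3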
Starred values were filed as active, the others as inactive; u = inconclusive; x = not tested or not shown.

SMILES	LAP4 TOR yeast	RPL19A-GFP yeast	MEP2 TOR yeast	Pemphigus Ab inh	AGP1 TOR yeast	CIT2-GFP yeast	LAP4 cherry2	MEP2-GFP pick2	RPL19A GFP CP2	CIT2-GFP pick2	AGP1-GFP pick2	s288c autofluor	others
COC(=O)C(NC(=O)c1ccc(Cl)cc1)(Nc1nc(C)cs1)C(F)(F)F (configuration not stated)	95.9	101.2	107.4	99.8	109.4	104.4	x	x	x	x	x	x
CCOC(=O)CS(=O)(=O)c1nc(-c2ccccc2)cc(C(F)(F)F)n1	179.6*	87.6	131.1	u	115.3	83.6	x	x	x	x	x	0.41	s288c autofl DR=0.16;TORC1 bypass gr=3
Cc1c(C)c2cc(Cl)c(O)c(CN(C)C)c2oc1=O	94.1	67.0	129.4	104.7	22.9	u	x	x	x	x	x	x
O=C(/C=C/c1ccccc1)c1cc(Br)ccc(=O)c1O	117.6	92.5	84.7	100.2	79.9	87.9	145.3	153.7*	72.3	162.7*	86.8	23.4
COc1ccc(C(C)=O)cc1COC(=O)c1cnc(Cl)c(Cl)c1	99.5	63.7	134.8	97.3	72.9	90.9	114.2	125.8	97.8	108.5	108.0	x
O=C(NCc1ccc2c(c1)OCO2)c1nn2cccnc2c1Cl	99.2	97.0	102.0	97.7	97.2	101.2	x	x	x	x	x	x
O=C(Nc1nnc(-c2ccc3c(c2)CCCC3)o1)c1c(F)cccc1F	95.6	89.9	83.2	x	95.7	87.9	x	x	x	x	x	x
O=C(Nc1nnc(-c2ccc3c(c2)CCCC3)o1)c1ccc(Cl)cc1Cl	83.5	55.7	109.0	98.5	34.7	52.7	153.3*	211.3*	104.9	161.3*	93.7	0.41
CCN1CCN(c2c(Cl)cccc2NC(=O)c2ccc([N+](=O)[O-])o2)CC1	108.4	110.2	101.0	x	121.3	107.9	x	x	x	x	x	x
O=C(CC(=O)c1ccccc1)Nc1ccccc1C(F)(F)F	87.2	98.5	105.3	103.7	94.6	93.7	101.0	101.5	101.5	97.2	97.4	x
CC(=O)N(C(C)=O)c1ncnc2c1c(-c1ccc(Cl)cc1)nn2C(C)(C)C	96.1	95.1	93.2	100.6	96.7	90.4	96.2	99.8	97.9	93.9	92.5	-0.2
O=C1[C@H]2CCCC[C@H]2C(=O)N1CCCCN1CCN(c2nsc3ccccc23)CC1	106.1	103.2	96.7	109.4	102.6	109.4	x	x	x	x	x	x
Cc1cccc(CC(C)NC(=O)c2cc(COc3ccc(C)c(C)c3)on2)n1 (configuration not stated)	98.4	99.5	102.2	107.6	97.4	104.6	x	x	x	x	x	x
COc1ccc(NC(=O)N2CCC(C(=O)c3ccc(F)cc3)CC2)cc1	400.5*	76.8	147.2	116.0	76.0	99.1	105.2	110.0	97.4	100.1	93.5	x
C/C(=N\NS(=O)(=O)c1ccc([N+](=O)[O-])cc1)c1ccc(NC(=O)c2ccco2)cc1	89.8	52.1	153.6	96.5	75.3	83.0	103.2	97.8	101.2	98.7	99.5	x
CCC(=O)Oc1oc(-c2ccccc2)nc1C=Nc1ccccc1OC	103.2	94.2	98.7	107.6	91.9	80.6	x	x	x	x	x	0
COc1cc(/C=C2\C(=O)N(CCC#N)N=C2C)c(Br)cc1OC(C)C	192.3*	105.2	92.0	98.7	86.5	89.4	x	x	x	x	x	-0.41
Cc1cccc(CSC2=NCCN2C(=O)c2ccc(Br)o2)c1	107.7	95.3	94.0	108.2	92.8	90.7	x	x	x	x	x	x
Cc1ccc(S(=O)(=O)N2[C@@H](c3ccc(F)cc3)C(C(=O)O)=C[C@H]2CC2CCCC2)cc1	82.9	93.7	89.7	106.7	85.8	92.9	x	x	x	x	x	x
O=C1C=CC(=O)N1c1ccc(O)cc1	184.7*	90.3	85.3	93.1	93.7	92.1	x	x	x	x	x	3.02
CCOc1ccccc1N1CCN(C(=O)NCc2ccc(Cl)cc2)CC1	94.9	104.8	102.4	x	95.3	93.1	x	x	x	x	x	x
CC(C)(C)SCCNC(=O)CN(c1ccc(F)cc1)S(C)(=O)=O	112.6	105.9	105.3	100.0	105.2	104.3	x	x	x	x	x	x
COc1ccc(CCNC(=O)CSc2nc3ccsc3c(=O)n2Cc2ccccn2)cc1OC	x	x	x	102.5	x	x	x	x	x	x	x	x
O=C(NCc1ccccn1)C(=O)NCC1OCCN1C(=O)c1ccc(Cl)cc1 (configuration not stated)	83.1	93.9	95.1	x	89.1	101.0	x	x	x	x	x	x
O=C(COC(=O)/C=C/c1cccc(F)c1)NC(=O)NC1CCCC1	163.6*	75.6	87.3	116.0	99.2	86.6	104.2	103.1	98.9	102.9	98.5	x
SMILES	LAP4 TOR yeast	RPL19A-GFP yeast	MEP2 TOR yeast	Pemphigus Ab inh	AGP1 TOR yeast	CIT2-GFP yeast	LAP4 cherry2	MEP2-GFP pick2	RPL19A GFP CP2	CIT2-GFP pick2	AGP1-GFP pick2	s288c autofluor	others
CCOC(=O)Cn1nc(-c2ccc(Cl)cc2)ccc1=O	98.2	95.5	98.7	101.0	x	93.7	x	x	x	x	x	x
COC(=O)CCC(=O)c1ccc(OC)c(Cl)c1	105.5	106.4	97.3	x	94.9	89.7	x	x	x	x	x	x
CCOc1ccccc1-c1c2cc(O)c(=O)cc-2oc2cc(O)c(O)cc12	x	x	x	96.1	x	x	x	x	x	x	x	x
CCCCCOC(=O)C1=C(C)NC(=O)NC1c1ccc(OC)cc1 (configuration not stated)	90.8	104.0	101.9	113.4	106.6	104.7	x	x	x	x	x	x
Cc1ccc(S(=O)(=O)/C(C#N)=C/c2c(Oc3ccc(Cl)cc3)nc3c(C)cccn3c2=O)cc1	80.7	52.2	383.6*	x	21.4	103.8	102.2	101.3	100.6	94.6	99.7	x
COc1ccc2c(c1)CC[C@@H]1[C@@H]2CC[C@]2(C)[C@@H](C(=O)O)C[C@@H]12	167.2*	92.8	94.2	102.5	78.0	63.8	116.2	110.0	89.7	87.6	88.2	x

Screens: PubChem, NMMLSC
